Where a name gives a salt, the structure may show the parent alone.
Columns and labels:
Experiment in all cases: Euclidean distance of Cell Painting phenotypic profile (signed KS, 77 features) to DMSO centroid (dimensionless distance); 5 or 10 uM (library dependent); higher = stronger phenotypic change vs DMSO (phenoactivity)
Conditions in all cases: 48 h
[1] = test system: 786-O
Method in brief: (§1)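 Phenoactivity is defined as the Euclidean distance from a compound profile to the median vehicle profile. Each profile comprised 77 Harmony features, scored as signed Kolmogorov-Smirnov statistics versus same-plate vehicle wells, then plate-position corrected, correlation-weighted and replicate-averaged at the top dose. Five cancer lines and one healthy fibroblast line were exposed to library compounds for 48 h at 10 or 5 uM (0.1% DMSO final).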

[2] = test system: A549
Method in brief: as §1

[3] = test system: DU145
Method in brief: as §1

[4] = test system: FB
Method in brief: as §1

[5] = test system: HEPG2
Method in brief: as §1

[6] = test system: OVCAR4
Method in brief: as §1

Row | Compound | Euclidean distance [1] | Euclidean distance [2] | Euclidean distance [3] | Euclidean distance [4] | Euclidean distance [5] | Euclidean distance [6]
1 | O=C([O-])c1ccccc1O.[Na+] [Sodium salicylate] | 0.657 | 0.529 | 0.888 | 0.714 | 0.709 | 0.92
2 | CCCc1cc(=O)[nH]c(=S)[nH]1 [Propylthiouracil] | 0.782 | 1.25 | 2.02 | 1.4 | 0.77 | 1.77
3 | NC(=O)[C@@H]1CSSCCC(=O)N[C@@H](CCCCN=C(N)N)C(=O)NCC(=O)N[C@@H](CC(=O)O)C(=O)N[C@@H](Cc2c[nH]c3ccccc23)C(=O)N2CCC[C@H]2C(=O)N1 [Eptifibatide Acetate] | 1.66 | 1.02 | 0.993 | 1.11 | 0.664 | 1.36
4 | O=C1CN(/N=C/c2ccc(-c3ccc([N+](=O)[O-])cc3)o2)C(=O)N1 [Dantrolene sodium] | 0.573 | 0.503 | 1.37 | 0.968 | 0.758 | 1.01
5 | CNCc1ccc(C)c(NC(=O)c2ccc(Nc3nc(-c4ccccc4)c4ccccc4n3)cc2)c1 | 5.12 | 4.68 | 3.37 | 4.9 | 5.84 | 4.54
6 | O=C(Nc1ccc(O)cc1)c1ccccc1O [Osalmid] | 1.02 | 0.634 | 1.01 | 1.27 | 0.744 | 0.853
7 | CC(C)[C@H](N)C(=O)OCCOCn1cnc2c(=O)nc(N)[nH]c21 [Valaciclovir HCl] | 1.18 | 1.31 | 2.3 | 0.774 | 1.28 | 1.37
8 | CN[C@@H](C)C(=O)N[C@H]1CN(C(=O)CC(C)C)CC[C@H]2CC[C@@H](C(=O)NC(c3ccccc3)c3ccccc3)N2C1=O | 1.44 | 1.35 | 0.871 | 0.766 | 0.91 | 1.24
9 | Nc1cc(Cl)c(N=C2NCCN2)c(Cl)c1 [Apraclonidine HCl] | 0.986 | 1.57 | 0.828 | 1.25 | 0.638 | 2
10 | CCOc1cc2ncc(C#N)c(Nc3ccc(F)c(Cl)c3)c2cc1NC(=O)/C=C/CN(C)C [Pelitinib (EKB-569)] | 2.29 | 3.19 | 4.45 | 4.45 | 2.63 | 2.82
11 | O=C(O)Cc1ccccc1Nc1c(Cl)cccc1Cl [Diclofenac Potassium] | 1.38 | 0.427 | 0.963 | 1.35 | 1.1 | 0.893
12 | OCCOc1ccc(/C(=C(/CCCl)c2ccccc2)c2ccccc2)cc1 [Ospemifene] | 0.936 | 1.29 | 0.819 | 0.945 | 1.26 | 1.06
13 | CC(C)OC(=O)[C@H](C)N[P@](=O)(OC[C@H]1O[C@@H](n2ccc(=O)[nH]c2=O)[C@](C)(F)[C@@H]1O)Oc1ccccc1 [Sofosbuvir (PSI-7977. GS-7977)] | 1.34 | 0.693 | 1.07 | 0.694 | 0.59 | 1.01
14 | O=C(/C=C/c1ccc(O)cc1)c1ccc(O)cc1O [Isoliquiritigenin] | 0.936 | 1.2 | 1.16 | 0.82 | 0.786 | 0.885
15 | COC(=O)C1=C(C)NC(C)=C(C(=O)OCC(C)C)C1c1ccccc1[N+](=O)[O-] (stereo unspecified) [Nisoldipine] | 2.53 | 0.958 | 1.95 | 1.86 | 2.21 | 1.43
16 | CC(C)(Sc1cc(C(C)(C)C)c(O)c(C(C)(C)C)c1)Sc1cc(C(C)(C)C)c(O)c(C(C)(C)C)c1 [Probucol] | 0.793 | 0.681 | 0.734 | 0.921 | 1.07 | 1.14
17 | CCN(c1cc(-c2ccc(CN3CCOCC3)cc2)cc(C(=O)NCc2c(C)cc(C)[nH]c2=O)c1C)C1CCOCC1 [Tazemetostat (EPZ-6438)] | 0.99 | 1.2 | 0.651 | 0.92 | 0.489 | 1.16
18 | Cn1cc(-c2cnn3c(N)c(Br)c([C@@H]4CCCNC4)nc23)cn1 | 2.18 | 1.1 | 1.19 | 2.96 | 1.35 | 2.36
19 | CC(C(=O)O)c1ccc2c(c1)[nH]c1ccc(Cl)cc12 (stereo unspecified) [Carprofen] | 1.08 | 0.684 | 0.84 | 1.38 | 0.421 | 1.11
20 | Clc1ccc(Cn2c(CN3CCCC3)nc3ccccc32)cc1 [Clemizole] | 1.07 | 0.265 | 1.22 | 0.972 | 0.65 | 0.648
21 | COc1cc2c(cc1OC)[C@@H]1Cc3ccc(OC)c(OC)c3CN1CC2 [Tetrahydropalmatine] | 0.584 | 0.856 | 0.447 | 0.696 | 0.585 | 0.757
22 | C#C[C@]1(O)CC[C@H]2[C@@H]3CCc4cc(O)ccc4[C@H]3CC[C@@]21C [Ethinyl Estradiol] | 1.42 | 0.969 | 1.83 | 1.09 | 0.768 | 1.82
23 | CN1CCC(CNc2ccc3ncc(-c4cccc(OC(F)(F)F)c4)n3n2)CC1 [SGI-1776 free base] | 2.39 | 3.26 | 1.73 | 3.26 | 4 | 1.54

Row | Compound | Euclidean distance [1] | Euclidean distance [2] | Euclidean distance [3] | Euclidean distance [4] | Euclidean distance [5] | Euclidean distance [6]
24 | Cc1nnc(C(C)C)n1C1C[C@H]2CC[C@@H](C1)N2CC[C@H](NC(=O)C1CCC(F)(F)CC1)c1ccccc1 (stereo in doubt) [Maraviroc] | 1.35 | 0.711 | 1.04 | 1.1 | 0.487 | 1.71
25 | O=C(O)C1=C(CSc2nnnn2CS(=O)(=O)O)CS[C@@H]2[C@H](NC(=O)[C@H](O)c3ccccc3)C(=O)N12 [Cefonicid sodium] | 0.931 | 0.892 | 0.858 | 1.26 | 0.665 | 1.46
26 | CN1CCC(=C2c3ccccc3CCc3sccc32)CC1 [Pizotifen Malate] | 1.65 | 1.87 | 2.14 | 2.2 | 1.73 | 1.29
27 | CCN[C@@H]1C[C@H](N)[C@@H](O[C@H]2OC(CN)=CC[C@H]2N)[C@H](O)[C@H]1O[C@H]1OC[C@](C)(O)[C@H](NC)[C@H]1O [Netilmicin Sulfate] | 1.12 | 0.92 | 1.18 | 0.946 | 0.625 | 0.916
28 | CCN(CC)CCNC(=O)c1c(C)[nH]c(/C=C2\C(=O)Nc3ccc(F)cc32)c1C [Sunitinib] | 3.58 | 3.66 | 2.98 | 4.34 | 3.3 | 2.86
29 | COc1ccc(-c2cc(=O)c3c(O)cc(O[C@@H]4O[C@H](CO[C@@H]5O[C@@H](C)[C@H](O)[C@@H](O)[C@H]5O)[C@@H](O)[C@H](O)[C@H]4O)cc3o2)cc1O [Diosmin] | 0.665 | 0.621 | 1.01 | 0.778 | 0.671 | 0.702
30 | [O-][n+]1cccc(-c2nc3c(Cl)cccc3cc2[C@@H](Nc2ncnc3cccnc23)C(F)(F)F)c1 [Seletalisib (UCB-5857)] | 1.2 | 0.825 | 1.4 | 1.69 | 1.73 | 2.03
31 | COc1cccc(Nc2c(C(N)=O)cnc3c(C)cc(S(=O)(=O)c4cccc(C(=O)N(C)C)c4)cc23)c1 | 1.2 | 0.89 | 1.05 | 1.95 | 1.19 | 1.48
32 | COc1ccc(OC)c(C(O)CNC(=O)CN)c1 (stereo unspecified) [Midodrine] | 0.905 | 1.21 | 0.468 | 0.683 | 0.342 | 0.78
33 | O=C(NC(NC(=S)Nc1ccc(F)c([N+](=O)[O-])c1)C(Cl)(Cl)Cl)C(c1ccccc1)c1ccccc1 (stereo unspecified) | 1.02 | 2.27 | 1.38 | 1.49 | 1.56 | 1.25
34 | O=C(O)/C=C/c1ccc(Cn2ccnc2)cc1 [Ozagrel HCl] | 0.843 | 0.862 | 1.12 | 0.899 | 1.97 | 1.61
35 | CNC(=O)CN(CCN(CCN(CC(=O)[O-])CC(=O)NC)CC(=O)[O-])CC(=O)[O-].O.[Gd+3] [Gadodiamide Hydrate] | 1.58 | 0.803 | 1.3 | 1.38 | 0.469 | 0.986
36 | CCCc1cc(C)[nH]c(=O)c1CNC(=O)c1cc(-c2ccc(N3CCN(C(C)C)CC3)nc2)cc2c1cnn2C(C)C | 1.57 | 1.62 | 1.42 | 2.34 | 1.03 | 1.18
37 | COc1cc2c(Oc3ccc(NC(=O)C4(C(=O)Nc5ccc(F)cc5)CC4)cc3F)ccnc2cc1OCCCN1CCOCC1 | 1.39 | 2.06 | 1.35 | 1.52 | 0.94 | 3.97
38 | CCOc1ccc(Cc2cc([C@@H]3O[C@H](CO)[C@@H](O)[C@H](O)[C@H]3O)ccc2Cl)cc1 [Dapagliflozin propanediol monohydrate] | 1.02 | 0.644 | 1.02 | 0.967 | 0.649 | 0.832
39 | COC(=O)[C@@H]1CC2=CC(=O)CC[C@]2(C)[C@@]23O[C@@H]2C[C@@]2(C)[C@@H](CC[C@@]24CCC(=O)O4)[C@H]13 [Eplerenone] | 1.18 | 0.666 | 0.81 | 0.974 | 1.38 | 0.746
40 | C[N+](C)(C)CCOC(N)=O [Carbachol] | 1.07 | 1.19 | 0.687 | 1.16 | 0.696 | 1.56
41 | COc1ccccc1N1CCN(CCN2C(=O)CC3(CCCC3)CC2=O)CC1 | 1.45 | 1.72 | 1.3 | 1.24 | 1.77 | 1.54
42 | CC(=O)[C@H]1CC[C@H]2[C@@H]3CC=C4C[C@@H](O)CC[C@]4(C)[C@H]3CC[C@]12C [Pregnenolone] | 1.29 | 1.07 | 0.872 | 1.07 | 0.703 | 1.03
43 | CCCCOc1ccc(C(=O)Nc2ccc(F)cc2F)cc1 | 1.45 | 1.45 | 1.14 | 1.28 | 0.872 | 1.5
44 | Clc1ccc(C(Cn2ccnc2)OCc2ccsc2Cl)c(Cl)c1 (stereo unspecified) [Tioconazole] | 1.07 | 0.786 | 2.41 | 1.25 | 1.14 | 1.44
45 | O=C(O)c1cn(-c2ccc(F)cc2)c2cc(N3CCNCC3)c(F)cc2c1=O [Sarafloxacin HCl] | 1.11 | 0.812 | 1.78 | 0.799 | 0.601 | 0.719
46 | N#Cc1cnc(Nc2cc(NC[C@H]3CNCCO3)c(C(F)(F)F)cn2)cn1 | 3.22 | 2.16 | 2.89 | 3.11 | 2.5 | 1.99
